Hit rate of the full screen: of about 1,900 compounds, about 50 (3%) showed an effect of 50% or more. The full list was thinned out, with strong results kept by preference. *1 amine or outer side, *2 acyl side, *3 side chain or, on linkers, in order; H or OH if unused. Where a SMILES comes first, the peptide text is derived from it. Bridges are numbered along the chain shown (N, C = ends). [ ]: non-standard residue; d: D form. The star is where a group is joined. ξ: configuration not given here. pTerphenylCO(4''-OnC5H11) = CCCCCOc1ccc(-c2ccc(-c3ccc(C(=O)*)cc3)cc2)cc1; ξOrn(4,5-diOH) = O=C(C(CC(O)C(O)N[*:3])N[*:1])[*:2]; ξhTyr(βξ-OH,γξ-OH) = NC(C(=O)O)C(O)C(O)c1ccc(O)cc1; ξPro(3ξ-OH,4ξ-Me) = CC1CNC(C(=O)O)C1O; Hyp = O=C(O)[CH]1C[CH](O)CN1
The compounds below were run against p38/MK2 protein–protein interaction (VF-p38α / GST-MK2) (Homo sapiens, UniProt Q16539) (assay: primary screen, percent of control activity; higher = less effect of the substance).
Design: species or system HEK293T cell lysate transfected with VF-p38α and GST-MK2; unclear (methods say 'quintuplet replicates')
Protocol: The TR-FRET assay was conducted in a 1536-well plate (Corning, catalog no. 3724) with HEK293T cell lysate transfected with VF-p38α and GST-MK2. Cell-lysate concentration was optimized with a titration experiment. Anti-Flag-Tb and anti-GST-d2 antibodies (Revvity, catalog no. 61FGBTLB) were used to couple p38α and MK2, respectively. A multiple-drop Combi dispenser (Thermo Scientific) combined reaction mixtures in quintuplet replicates. The TR-FRET signals were measured using a BMG Labtech PHERAstar FSX plate reader and normalized to the percent of DMSO control.

Sequence of p38/MK2 protein–protein interaction (VF-p38α / GST-MK2) (Q16539 2-360 limits assumed): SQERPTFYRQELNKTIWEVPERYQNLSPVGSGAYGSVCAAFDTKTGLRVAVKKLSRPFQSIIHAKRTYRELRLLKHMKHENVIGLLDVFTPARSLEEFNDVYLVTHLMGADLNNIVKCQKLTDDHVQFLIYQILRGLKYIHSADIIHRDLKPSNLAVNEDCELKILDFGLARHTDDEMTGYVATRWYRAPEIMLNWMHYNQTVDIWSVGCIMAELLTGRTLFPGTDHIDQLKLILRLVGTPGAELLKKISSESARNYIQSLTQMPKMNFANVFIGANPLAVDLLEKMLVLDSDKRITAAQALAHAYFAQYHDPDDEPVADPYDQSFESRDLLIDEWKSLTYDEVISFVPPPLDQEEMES

SMILES	Pct of control [%]
O.O=c1c(O)c(-c2ccc(O)cc2O)oc2cc(O)cc(O)c12	27
CCCCCOc1ccc(-c2ccc(-c3ccc(C(=O)NC4CC(O)C(O)NC(=O)C5C(O)C(C)CN5C(=O)C(C(C)O)NC(=O)C(C(O)C(O)c5ccc(O)cc5)NC(=O)C5CC(O)CN5C(=O)C(C(C)O)NC4=O)cc3)cc2)cc1 (stereo not drawn) ({pTerphenylCO(4''-OnC5H11)}-[ξOrn(4,5-diOH)]T[Hyp][ξhTyr(βξ-OH,γξ-OH)]T[ξPro(3ξ-OH,4ξ-Me)]; lactam 1-C; configuration not given here)	11.4
O=c1[nH]c2ccccc2n1CCCN1CCC(n2c(=O)[nH]c3cc(Cl)ccc32)CC1	91.8
O=C1Nc2ccc(I)cc2C1=Cc1cc(Br)c(O)c(Br)c1	43.6
Nc1cccc(-c2cc3c(Oc4cccc(O)c4)ncnc3[nH]2)c1	90.3
CN(C)CCC(c1ccc(Cl)cc1)c1ccccn1.O=C(O)C=CC(=O)O (stereo not drawn)	93.2
Cl.O=C(O)Cc1cccc(OCCCN(Cc2cccc(C(F)(F)F)c2Cl)CC(c2ccccc2)c2ccccc2)c1	39.4
CC(=O)Oc1cc2c(s1)CCN(C(C(=O)C1CC1)c1ccccc1F)C2 (stereo not drawn)	87.9
CS(=O)(=O)c1ccc(-c2cnc(N)c(C(=O)Nc3ccccc3)n2)cc1	101
CCOc1cc(N)c(Cl)cc1C(=O)NCC1CN(Cc2ccc(F)cc2)CCO1.O=C(O)CC(O)(CC(=O)O)C(=O)O (stereo not drawn)	96.8
Cc1c(NC(=O)c2ccc(C(C)(C)C)cc2)cccc1-c1cn(C)c(=O)c(Nc2ccc(C(=O)N3CCOCC3)cc2)n1	104
CC(NC(=O)C(O)c1cc(F)cc(F)c1)C(=O)NC1C(=O)N(C)c2ccccc2-c2ccccc21 (stereo not drawn)	105
COc1ccc2nc([S@@+]([O-])Cc3ncc(C)c(OC)c3C)[nH]c2c1	89.4
CCC(C)n1ncn(-c2ccc(N3CCN(c4ccc(OCC5COC(Cn6cncn6)(c6ccc(Cl)cc6Cl)O5)cc4)CC3)cc2)c1=O (stereo not drawn)	88.6
Cc1cc(NC(=O)Nc2ccc(N(C)C)cc2)c2cc(F)cc(F)c2n1	89.3
CC(C)(C)c1cc(C(C)(C)C)c(NC(=O)c2c[nH]c3ccccc3c2=O)cc1O	111
S=c1nc[nH]c2nc[nH]c12	126
O=C(C=Cc1ccc2ccccc2n1)c1ccncc1	39.1
COc1cc(C(C)=O)ccc1O	90.4
COC1C=CC=C(C)C(=O)NC2=CC(=O)C(NCCN(C)C)=C(CC(C)CC(OC)C(O)C(C)C=C(C)C1OC(N)=O)C2=O.Cl (stereo not drawn)	96.9
O=C(CCCCCCC(=O)Nc1ccccc1)NO	102
CN1C(C(=O)Nc2ccccn2)=C(O)c2sc(Cl)cc2S1(=O)=O	94.2
CNCc1ccc(C)c(NC(=O)c2ccc(Nc3nc(-c4ccccc4)c4ccccc4n3)cc2)c1	120
CNS(=O)(=O)Cc1ccc2[nH]cc(CCN(C)C)c2c1.O=C(O)CCC(=O)O	102

SMILES	Pct of control [%]
O=C(Nc1ccncc1)c1cc([N+](=O)[O-])ccc1Cl	103
COc1cc2nccc(Oc3ccc(NC(=O)C4(C(=O)Nc5ccc(F)cc5)CC4)cc3)c2cc1OC	70.5
CN1CCCC1c1cccnc1.O=C(O)C(O)C(O)C(=O)O.O=C(O)C(O)C(O)C(=O)O (stereo not drawn)	91.9
CC(C)(C)NC[C@H](O)COc1nsnc1N1CCOCC1.O=C(O)C=CC(=O)O	94.2
NC(=O)c1cccc(-c2cccc(OC(=O)NC3CCCCC3)c2)c1	91.2
Cc1ccc(Cl)cc1N(CC(=O)Nc1c(F)cccc1F)S(C)(=O)=O	91.8
Cc1cc(C(C#N)c2ccc(Cl)cc2)c(Cl)cc1NC(=O)c1cc(I)cc(I)c1O (stereo not drawn)	45.2
COc1ccc(C2C(=O)c3ccccc3C2=O)cc1	93.2
COc1ccc(C2=NC(c3ccc(Cl)cc3)C(c3ccc(Cl)cc3)N2C(=O)N2CCNC(=O)C2)c(OC(C)C)c1 (stereo not drawn) [S8065]	100
CN(C)CCOC(C)(c1ccccc1)c1ccccn1.O=C(O)CCC(=O)O (stereo not drawn)	101
O=C(NNc1ccccc1)c1ccncc1	97.3
CC1=NN(c2ccc(C(=O)O)cc2)C(=O)C1=Cc1ccc(-c2cc(C)c(C)cc2[N+](=O)[O-])o1	18
CN(C)CCc1ccc(O)cc1	89.6
CC(C)c1cc(C(C)C)c(CC(=O)NS(=O)(=O)Oc2c(C(C)C)cccc2C(C)C)c(C(C)C)c1	36.9
CCCCCC=CCC=CCCCCCCCC(=O)OC(COC(=O)CCCCCCCCCCCCCCC)COP(=O)([O-])OCC[N+](C)(C)C (stereo not drawn)	95.3
CN1C(=O)CCS(=O)(=O)C1c1ccc(Cl)cc1 (stereo not drawn)	95.4
C=C1c2cccc(O)c2C(O)=C2C(=O)C3(O)C(O)=C(C(N)=O)C(=O)C(N(C)C)C3C(O)C12.Cl (stereo not drawn)	52.5
CCN(C(=O)c1c(O)c2c(Cl)cccc2n(C)c1=O)c1ccccc1	88.3
CC(C)c1ccccc1Cc1cc(C(=O)Nc2ccc(S(=O)(=O)c3ccccc3C(C)(C)C)cc2)c(O)c(O)c1O	33.3
Nc1ncnc2c1ncn2[C@@H]1O[C@H](CO)[C@@H](O)[C@@H]1O [S1784]	91.5
Cn1cc(-c2ccc3ncc(Cc4ccc5ncccc5c4)n3n2)cn1	93.2
CN(C)C1C(=O)C(C(N)=O)=C(O)C2(O)C(=O)C3=C(O)c4c(O)cccc4C(C)(O)C3C(O)C12 (stereo not drawn)	90.8
CN(C)c1ccc(-c2nc3ncc(Cl)c(N4CCN(CC(=O)Nc5nccs5)CC4)c3[nH]2)cc1	97.9
COc1ccc(C2CC(=O)c3c(O)cc(O)cc3O2)cc1O (stereo not drawn)	90.9
